Assay results as given in PubChem BioAssay (NCI).
Compounds without any hit were thinned out: in the full panel of roughly 83,000, 20% have a hit.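 Interpretation: 100, growth as untreated; towards 0, rising growth inhibition; 0, no net growth; 0 to -100, cell death. Compounds scoring below 10 were considered active.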 Values without a mark were called inactive. Activity calls are given as the source filed them.

Legend:
Experiment in all cases: NCI-60 one-dose screen, 48 h (100 = growth as untreated, 0 = no growth, -100 = all killed)
Conditions in all cases: 10 µM unless noted
NCI-H23 lung = system: NCI-H23 lung
NCI-H226 lung = system: NCI-H226 lung
NCI-H322M lung = system: NCI-H322M lung
HOP-62 NSCLC = system: HOP-62 NSCLC
NCI-H460 lung = system: NCI-H460 lung
HOP-92 NSCLC = system: HOP-92 NSCLC
786-0 renal = system: 786-0 renal
COLO 205 colon = system: COLO 205 colon
DU-145 prostate = system: DU-145 prostate
K-562 leukemia = system: K-562 leukemia
MALME-3M melanoma = system: MALME-3M melanoma
MDA-MB-231 breast = system: MDA-MB-231 breast
SF-268 CNS = system: SF-268 CNS
SF-539 CNS = system: SF-539 CNS
M14 melanoma = system: M14 melanoma
RXF 393 renal = system: RXF 393 renal
SF-295 CNS = system: SF-295 CNS
NCI-H522 lung = system: NCI-H522 lung
A549/ATCC NSCLC = system: A549/ATCC NSCLC
UACC-257 melanoma = system: UACC-257 melanoma

SMILES | growth (NCI-H23 lung) [%] | growth (NCI-H226 lung) | growth (NCI-H322M lung) [%] | growth (HOP-62 NSCLC) | growth (NCI-H460 lung) | growth (HOP-92 NSCLC) | growth (786-0 renal) | growth (COLO 205 colon) [%] | growth (DU-145 prostate) [%] | growth (K-562 leukemia) | growth (MALME-3M melanoma) [%] | growth (MDA-MB-231 breast) [%] | growth (SF-268 CNS) [%] | growth (SF-539 CNS) | growth (M14 melanoma) [%] | growth (RXF 393 renal) | growth (SF-295 CNS) | growth (NCI-H522 lung) | growth (A549/ATCC NSCLC) [%] | growth (UACC-257 melanoma) [%]
COc1cc2ccc(C(C)=O)cc2cc1OC | 99.5 | 81.4% | 104 | 81.8% | 100% | 86% | 107% | 97.1 | 111 | 118% | 107 | 109 | 101 | 95.6% | 110 | – | – | – | – | –
Cc1cccc2nc3ccccc3c(Nc3ccc(NS(C)(=O)=O)cc3)c12 | 57.8 | 5.12% (active) | 92.8 | 35.2% | 10.1% | -3.43% (active) | 38.2% | – | 23.1 | 35.1% | 40.4 | 72.9 | 57.9 | 39.6% | 70.7 | 55.4% | 21.6% | – | – | –
COc1ccc(-c2cc(-c3cc4ccccc4oc3=O)n(-c3ccccc3)n2)cc1 | 79.3 | 75.7% | 78.1 | 55.4% | 95.3% | 67% | -31.5% (active) | 66.3 | 84 | 81.8% | 69.5 | 60.1 | 71.1 | 33.8% | 89 | – | 94.7% | – | – | –
COc1cc(C2CC(c3ccc(C)cc3)=NN2C=O)ccc1Oc1ccnc2cc(Cl)ccc12 (stereo not drawn) | 58.6 | 49.1% | 91.1 | 3.38% (active) | 62.7% | – | 18% | 108 | 89 | 109% | 98 | 36.1 | 16.3 | 4.72% (active) | 106 | 0.362% (active) | 1.79% (active) | 28.3% | 67.8 | 103
O=C1C=CN2C(=O)CC=CC2[C@@H]1O (stereo partly drawn) | 103 | 113% | 116 | 112% | 121% | – | 110% | 123 | 118 | 109% | 133 | 122 | 111 | 104% | 104 | 118% | 116% | 113% | 108 | 108
Fc1ccc(-c2nc(-c3ccc(-c4nc5ccc(F)cc5[nH]4)cc3)no2)cc1 | 67.7 | 54.9% | 70.5 | 79.6% | 67.4% | – | 102% | 71.6 | 39.4 | 63% | 68.3 | 74.3 | 66.1 | 69.2% | – | 79.8% | 73.4% | 91.4% | 75.4 | 87.8
COc1cnc2c(c1)C(=O)c1c-2n(CCCN2CCN(C)CC2)c(=O)c2cc(Cl)ccc12 | 47.9 | 30.4% | 49.3 | 20.5% | 6.14% (active) | – | 21.3% | 31.3 | 33.1 | -76.1% (active) | 75.4 | 48.6 | 35.7 | 14.7% | – | 46.9% | 35.5% | 11.7% | 37.7 | 14.1
CN(C)CC(=O)c1ccc2cc(Br)c3ccccc3c2c1 | 74.1 | 88.1% | 75.7 | 83.2% | 59.4% | – | 47.4% | 74.1 | 77.8 | 38.5% | 106 | 76.4 | 77.6 | 79.5% | – | 72.2% | 82.8% | 9.3% (active) | 51.5 | 66
CCN(CC)c1ccc(/C=N/NC(=O)C[N+](C)(C)C)cc1 | 99.4 | 98.9% | 115 | 99.2% | 110% | – | 101% | 111 | 113 | 54.3% | 92.6 | 119 | 110 | 110% | 110 | 112% | 109% | 100% | 100 | 104
